The list is not random: actives were taken first. Their share in the collection is about 1.1%.
Luc counter: Kinase-Glo luciferase inhibition (counter-screen); Q27757; Kinase-Glo luciferase, ATP luminescence, 8 min; Potency, µM (top dose mostly 38.3 µM), hits mostly inhibitors; AID 1379; actives 0.28% (n = 200,000); also: nearly all actives have a fitted effect of over 60% in size
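Recombinant Kinase-Glo luciferase, 10 uM ATP (linear range), luciferin; imidazole pH 7.2 / KCl / MgCl2 / Tween / BSA buffer; 8 min RT; luminescence.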
IMPase Li inh: membrane-permeable IMPase blocker, potentiated with lithium; CHO-M1 cells, IP1 TR-FRET (IP-One), carbachol + lithium; Potency, µM (top dose mostly 59.4 µM), usual class: inhibitors; actives 0.35% (n = 210,000);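 also: IP1 builds up when IMPase is blocked and the TR-FRET signal falls; nearly all actives have a fitted effect of over 50% in size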
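CHO-M1, 2000 cells/well, 16–30 h culture; cpd + low Li+, 30 min 37C; lysis with d2-IP1/Eu-anti-IP1 Ab, 10 min RT; TR-FRET 665/620 ratio and 620 channel; AC50 via Hill.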
NPSR antag: neuropeptide S receptor (human) antagonism, cAMP; AID 1461; Potency, µM (series often up to 38.3 µM), usual class: inhibitors; CHO-NPSR cells, cAMP TR-FRET, antagonist mode; actives 1% (n = 220,000); also: nearly all actives have a fitted effect of over 50% in size
Target sequence (Q6W5P4 whole entry, looked up): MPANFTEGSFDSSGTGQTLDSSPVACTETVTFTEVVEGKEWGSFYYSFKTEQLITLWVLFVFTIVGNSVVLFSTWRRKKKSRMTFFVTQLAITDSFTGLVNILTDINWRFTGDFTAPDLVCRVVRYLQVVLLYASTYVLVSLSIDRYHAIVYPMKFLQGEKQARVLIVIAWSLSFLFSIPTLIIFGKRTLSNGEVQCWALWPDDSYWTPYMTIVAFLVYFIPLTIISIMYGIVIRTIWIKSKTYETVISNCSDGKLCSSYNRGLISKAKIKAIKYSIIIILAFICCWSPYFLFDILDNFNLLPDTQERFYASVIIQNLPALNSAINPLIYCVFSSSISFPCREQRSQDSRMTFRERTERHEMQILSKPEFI
ERK EGF inh: inhibitors of EGF-stimulated ERK signaling pathway. Potency, µM (series often up to 11.5 µM), actives largely listed as inhibitors. HEK293-V1b, EGF-stimulated phospho-ERK AlphaScreen. AID 1454. actives 0.41% (n = 130,000); also: nearly all actives have a fitted effect of over 55% in size
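Phospho-ERK1/2 measured by AlphaScreen (SureFire) after 5 min 25 nM EGF stimulation of V1b-expressing HEK293 cells preincubated 30 min at 37C with titrated compounds; data scaled to DMSO and EGF controls, Hill-fitted AC50.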
Numbers stand for hits; n = inactive; u = inconclusive; x = not tested or not shown; [ ] = another dose, or the depositor's remark. Calls follow the shape of the dose curve; as a rule, active = well fitted curve in the direction sought with a large enough effect; inconclusive = small, poorly fitted or top-dose-only effect, or another doubt; inactive = no such curve, though single readings can be large; an effect the other way counts as inactive or inconclusive.

SMILES	Luc counter	IMPase Li inh	NPSR antag	ERK EGF inh
C=CCn1c(NC(=O)c2ccc(Br)o2)c(S(=O)(=O)c2ccccc2)c2nc3ccccc3nc21	n	10µM	n	x
O=C1NN(c2ccccc2)C(=O)/C1=C/c1ccc(Sc2ccc(Cl)cc2)o1	x	x	u	28µM
Cc1ccc(NC(=O)c2ccoc2C)cc1C	10µM	n	n	n
COc1ccc(C2c3sc(=O)[nH]c3SC3C4CCC(C4)C23)cc1OC (centres undefined)	n	n	7.94µM	n
O=C(O)c1ccc(Cc2ccccc2C(=O)O)cc1	n[7.66 µM]	n	x	x
CCOc1ccc(/C=C/C(=O)c2cccs2)cc1	14µM	n	x	n
O=C(Nc1ccc(OC(=O)c2ccco2)cc1)c1ccco1	13µM	n	n	n
Cc1cccc(C#Cc2ccccc2)n1	13µM	n	n	n
NC1=CC(=O)c2cccc3cccc1c23	n	13µM	n	x
CCCN1C=CC(=C/C=C(\C#N)C(=O)OCC)C=C1	n	n	u	x
COC(=O)c1ccc(/C=N/Nc2nc(C)c(C)s2)cc1	x	x	n	n
O=C(Nc1ccc(Oc2ccccc2)cc1)C1CCN(c2c3c(nc4ncnn24)CCC3)CC1	n	n	13µM	x
O=C(NC1=NCCS1)c1ccc(N2CCCC2=O)cc1	n	n	n	n
CCOC(=O)/C(=C\c1ccc(Cl)cc1)c1nc2sc(C)c(C)c2c(=O)[nH]1	n	n	7.9µM	n
CCOc1ccc(/C=N/NC(=O)c2[nH]ncc2Br)c(O)c1	11.2µM	n	n	n
Cc1ccc(C(=O)Nc2ccc(Cl)cn2)cc1	n	n	n	x
CCC(Sc1nc(-c2ccccc2)c(C#N)c(=O)[nH]1)C(=O)Nc1cc(C)on1 (centres undefined)	n	11.2µM	u	x
CCNc1ncc2nc(-c3ccc(OC)cc3)c(=O)n(CCC#N)c2n1	x	n	x	x
CC(C)C[C@@H](CC(=O)N[C@@H](CCC(=O)O)CC(=O)O)NC(=O)[C@@H]1CNCC[C@H]1NC(=O)C[C@@H](NC(=O)C[C@H](Cc1c[nH]c2ccccc12)NC(=O)[C@@H]1CNCC[C@H]1N)C(C)C	n	n	x	n
CCOc1ccc(/C(O)=C2/C(=O)C(=O)N(CCOCCO)C2c2ccccn2)cc1 (centres undefined)	n	8.9µM	n	x
Cc1cc(O)c(C)c(O)c1C(=O)O	n	n	x	n
Cc1ccc(C(=O)C2=C(O)C(=O)N(Cc3ccccc3)C2c2cccnc2)o1 (centres undefined)	n	10µM	n	x
Nc1ncnc2c1ncn2[C@@H]1O[C@H](COP(=O)(O)OP(=O)(O)CP(=O)(O)O)[C@@H](O)[C@H]1O	x	n	x	x
O=C(Nc1ccccc1)c1ccc(Cc2nc3ccccc3[nH]2)cc1	n	x	x	x
N#Cc1c(-c2ccc(C(F)(F)F)cc2)cc(-c2ccccc2)[nH]c1=S	n	n	n	n
SMILES	Luc counter	IMPase Li inh	NPSR antag	ERK EGF inh
CCNc1ncc2nc(-c3ccc(F)cc3)c(=O)n(CCC#N)c2n1	n	10µM	x	n
COc1ccc(C(=O)c2cc3ccc(O)cc3oc2=O)cc1	n	n	n	x
CNC(=O)NC(=O)CSc1nc(-c2cccs2)c(C#N)c(=O)[nH]1	n	5.01µM	u	n
Cc1nc(N[C@@H](Cc2c[nH]c3ccccc23)C(=O)O)c2oc3ccccc3c2n1	n	11.2µM	n	n
O=C1c2ccccc2-c2onc3ccc(Oc4ccccc4)c1c23	n	n	u	u
Cc1ccc(S(=O)(=O)Nc2ccc(O)c(Sc3ncn[nH]3)c2)cc1	n	n	n	n
COc1ccc(-c2nc3cnc(N4CCOCC4)nc3n(Cc3cccs3)c2=O)cc1	x	2µM	x	x
COc1ccc2cc(CN(CC3COCCO3)S(=O)(=O)c3ccc(Cl)cc3)c(=O)[nH]c2c1 (centres undefined)	n	7.1µM	u	x
CCOC(=O)c1sc2nc(C)nc(SCC(=O)NC(C)CCc3ccccc3)c2c1C (centres undefined)	n	10µM	n	n
CCCCc1cc2c(cn1)=C(OC(=O)C1CCCC1)C(C)(OC(=O)CC)C(=O)C=2 (centres undefined)	n[7.66 µM]	n	x	x
CCc1nc(N[C@@H](Cc2c[nH]c3ccccc23)C(=O)O)c2oc3ccccc3c2n1	n	n	n	x
CCCc1sc(N/N=C/c2ccccn2)nc1-c1ccc(F)cc1	n	n	10µM	n
CN1[C@@H]2CC(OC(=O)[C@H](CO)c3ccccc3)C[C@@H]1[C@H]1O[C@H]12 (some centres undefined)	n	x	x	n
CN(C)C[C@H]1CCC[C@@H](CN(C)C)C1=O	n[7.66 µM]	n	x	x
O=C(O)CC[C@H](NC(=O)c1ccccc1C(=O)O)C(=O)O	n	n	n	n
O=C(CSc1nc2scc(-c3ccccc3)c2c(=O)[nH]1)NC1CCCCC1	x	u	n	n

High-throughput results (PubChem)
